Source: PubChem BioAssay (NCI)
The panel holds about 83,000 compounds, 20% with a hit somewhere; the sample as a whole holds those more often.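 Cell lines were cultured in 96-well plates, exposed to a single compound concentration, and assessed for percent growth 48 hours later.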 Active and inactive are the calls of the source. Rule for the calls: active = growth percent below 10; inactive = the rest.

Columns and labels:
Assay in all cases: NCI-60 one-dose screen, 48 h (100 = growth as untreated, 0 = no growth, -100 = all killed)
[1] = system: SK-MEL-2 melanoma; settings: 10 µM unless noted
[2] = system: EKVX NSCLC; settings: 10 µM
[3] = system: SN12C renal; settings: 10 µM unless noted
[4] = system: UO-31 renal; settings: 10 µM unless noted
[5] = system: ACHN renal; settings: 10 µM unless noted
[6] = system: CCRF-CEM leukemia; settings: 10 µM
[7] = system: MOLT-4 leukemia; settings: 10 µM unless noted
[8] = system: A498 renal; settings: 10 µM unless noted
[9] = system: CAKI-1 renal; settings: 10 µM unless noted
[10] = system: TK-10 renal; settings: 10 µM unless noted

Measured: growth

COc1ccc(-c2nc(SCC(C)C)nc(Nc3ccc(C)cc3)c2C#N)cc1
inactive: [1] 107% | [2] 72.8% | [3] 41.3% | [4] 59.7% | [5] 13.6% | [6] 52.9% | [7] 81.6%

Cc1nnc(/N=C2\NC(=O)/C(=C/C=C/c3ccccc3)S2)s1
inactive: [1] 57.7% | [2] 67.1% | [3] 66.2% | [4] 55.2% | [5] 50.8% | [8] 65.3% | [6] 29.8% | [7] 43.7%

Oc1ccc(N=Nc2ccc(N=Nc3ccccc3)cc2)cc1
active: [6] 6.69%
inactive: [1] 47.3% | [2] 39.8% | [3] 57.1% | [4] 15.8% | [5] 30.8%

COc1cc(CCNc2cnc3cc(N)cc(N)c3n2)cc(OC)c1
active: [6] -52.5% | [7] 5.61%
inactive: [1] 104% | [2] 123% | [3] 107% | [4] 90.9% | [5] 106% | [9] 129% | [8] 107%

O=C(NCCCl)Nc1nccnc1OCc1ccc(F)cc1
inactive: [1] 100% | [2] 97.5% | [3] 94.1% | [4] 86.8% | [5] 105% | [9] 89.6% | [8] 105% | [6] 96% | [7] 91.9%

COC(=O)c1ccc2[nH]c(O)c(C(=Nc3ccc(N(C)C(=O)CN4CCN(C)CC4)cc3)c3ccc(OC)cc3)c2c1
active: [9] 5.5% | [8] -16.6% | [6] 6.43% | [7] 2.57%
inactive: [1] 16.9% | [2] 45.7% | [3] 17% | [4] 14.3% | [5] 14.9%

COc1ccc(-c2nc(N)n(C(=S)Nc3ccccc3)n2)cc1
inactive: [1] 101% | [2] 96.3% | [3] 100% | [4] 74.2% | [5] 97.9% | [6] 98.7% | [7] 98.5%

Cc1c([C@H](C(Cl)Cl)[C@H](O)[C@H]2C[C@H](C)C(=O)O2)ccc2c1C(=O)[C@H]1[C@H]2C[C@@H](Br)[C@@]23O[C@@H](CO[C@H]2O)CC13C (some centres not stated)
active: [9] -31.4% | [8] -22.6%
inactive: [1] 74% | [2] 27.7% | [3] 25.1% | [4] 56.2% | [5] 45.9% | [6] 17.2% | [7] 16.4%

CCCCCCNC(=O)Oc1ccc(/C(=C(/C)Cc2ccc(OC)cc2)c2ccc(OCCN(C)C)cc2)cc1
inactive: [1] 111% | [2] 78.1% | [3] 60.3% | [4] 38.9% | [5] 64.2% | [6] 48.2% | [7] 30.7%

CCCC(=O)Nc1ccccc1C(=O)O
inactive: [1] 100% | [2] 96.4% | [3] 109% | [4] 91.3% | [10] 92.3% | [5] 108% | [6] 104% | [7] 98.6%

COc1ccc(C2CC(=O)c3c(O)cc(OC4OC(COC5OC(C)C(O)C(O)C5O)C(O)C(O)C4O)cc3O2)cc1O (configuration not stated)
active: [1] -1.88%
inactive: [2] 100% | [3] 108% | [4] 95.3% | [5] 117% | [9] 105% | [8] 132% | [6] 106% | [7] 113%

CCC(C)(C)c1ccc(OCCCCCCN2CCNCC2)cc1
inactive: [1] 96.9% | [2] 115% | [3] 88.2% | [4] 63.5% | [5] 42.6% | [9] 70% | [7] 10.4%
active: [6] 4.24%

O=C(O)/C(Br)=C/c1c[nH]c2ccc(Br)cc12
active: [6] -46.1%
inactive: [1] 99% | [2] 119% | [3] 108% | [4] 88.8% | [5] 104% | [9] 97.6% | [8] 132% | [7] 31.8%

N#CCCCCCCCCCCC#N
inactive: [1] 108% | [2] 97% | [3] 105% | [4] 92.9% | [5] 107% | [9] 95.2% | [6] 97.5% | [7] 105%

N#Cc1ccc(NC2c3ccccc3CC2O)cc1 (configuration not stated)
inactive: [1] 103% | [2] 114% | [3] 107% | [10] 119% | [5] 104% | [9] 106% | [8] 115% | [6] 94.6% | [7] 91.5%

COc1cc2ncnc(-n3ncc4cc(NC(=O)Nc5ccc(Cl)c(C)c5)ccc43)c2cc1OC
inactive: [1] 92.5% | [2] 97.7% | [3] 98.8% | [4] 100% | [5] 103% | [9] 92.7% | [8] 101% | [6] 102% | [7] 84%

COc1ccc(-c2cc(C#N)c(NNC(C)=O)[nH]2)cc1
inactive: [1] 102% | [2] 112% | [3] 113% | [10] 95.7% | [5] 103% | [9] 107% | [8] 123% | [7] 46%
active: [6] -0.558%

CC1=C(C)C[C@]2(C(=O)O[C@H]3CCCC[C@@H]32)[S@](=O)C1
inactive: [1] 86.3% | [2] 109% | [3] 102% | [10] 89.7% | [5] 120% | [6] 105% | [7] 105%

O=C(Oc1ccccc1)c1ccccc1Cl
inactive: [1] 123% | [2] 99.6% | [3] 107% | [10] 111% | [5] 102% | [7] 110%
active: [6] -11.9%

Cc1ccnc2c(NC(C)CCCN)cc(O)c(O)c12 (configuration not stated)
inactive: [1] 91.9% | [2] 93.8% | [4] 83.7% | [10] 109% | [5] 99.5% | [9] 89.3% | [8] 93.5% | [6] 39.6% | [7] 54.1%

CC(=O)N1N=C(c2ccc(Cl)cc2)CC1c1cn(-c2ccccc2)nc1-c1ccc([N+](=O)[O-])cc1 (configuration not stated)
inactive: [1] 129% | [2] 98.8% | [3] 96.8% | [10] 111% | [5] 96.8% | [9] 83.5% | [8] 109% | [6] 105% | [7] 110%

O=C1Nc2ccccc2/C1=C/c1cn(CC(O)Cn2cc(/C=C3\C(=O)Nc4ccccc43)c3ccccc32)c2ccccc12 (configuration not stated)
active: [1] -57.6% | [2] -62.3% | [4] -9.18% | [10] -15.1% | [5] -68.4% | [9] 9.83% | [6] -30.6% | [7] -29.4%

Nc1cc(N)c2nc(NCCc3ccc(Cl)c(Cl)c3)cnc2c1
active: [6] -63.3% | [7] -69.9%
inactive: [1] 54.9% | [2] 28.6% | [4] 55.8% | [10] 98.6% | [5] 62.6% | [9] 133% | [8] 88.2%

CC1=C(C)C(=O)C(C(C)C2=C(C)C(=O)C(C)=C(C)C2=O)=C(C)C1=O
inactive: [1] 97.8% | [2] 61.7% | [3] 120% | [10] 75.7% | [5] 110% | [9] 142% | [8] 84.6% | [6] 67.4% | [7] 32.9%

CC(=O)Nc1nc(C)c(C(=O)NN)s1
inactive: [1] 24.7% | [2] 143% | [4] 86.1% | [10] 203% | [5] 93.6% | [9] 125% | [8] 106% | [6] 94.9% | [7] 111%

CCCCCCCCC/C(=N\NC(=O)c1ccncc1)c1ccc(O)c(O)c1O
inactive: [1] 38.5% | [2] 34.5% | [4] 20.8% | [10] 43.1% | [5] 15.8% | [9] 14.3% | [8] 45% | [7] 15.5%
active: [6] 9.71%

O=C1c2ccccc2CCc2ccccc21
inactive: [1] 102% | [2] 89.4% | [3] 96.7% | [10] 99.3% | [5] 102% | [9] 90.5% | [6] 91.8% | [7] 111%

CC(C)OC(=O)c1ccc2n1CCCc1cnc(Nc3ccccc3)nc1-2
inactive: [1] 66.3% | [2] 57.6% | [3] 81.7% | [10] 85.3% | [5] 74.8% | [9] 65.6% | [8] 63.5% | [6] 72.3% | [7] 73.8%

O=c1c(N=Nc2nccs2)c(-c2ccccc2)[nH]n1-c1nc(-c2ccccc2)cs1
inactive: [1] 22.8% | [2] 53.1% | [4] 36.4% | [10] 45.6% | [5] 35.4% | [9] 35.6% | [8] 28.6% | [6] 25.5% | [7] 30.3%
